Source: PubChem BioAssay AID1159577 (Broad Institute, 2015)
In all, about 1,300 compounds went through this assay and about 240 (18%) were called active. Not shown: some 8% with an inconclusive outcome. How the calls were made is not given here. These entries were drawn from the full list. Results with a measured potency or affinity are listed apart.

test: toxicity to human hepatoma HepG2 cells – cell-based, cherry-picked samples, cytotoxicity control, dose response (AID 1159577); conditions: HepG2 cytotoxicity counterscreen, plate reader; series mostly up to 19.5 µM; activity change, negative = cytotoxicity: at the top concentration;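 further: 0% = neutral control wells and -100% = positive control wells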

SMILES | activity change, negative = cytotoxicity
C[C@@H]1CN([C@H](C)CO)S(=O)(=O)c2ccc(C#Cc3ccccc3F)cc2O[C@H]1CN(C)C(=O)c1ccc2c(c1)OCO2 | 11% (inactive)
COc1cccc(C(=O)Nc2ccc3c(c2)C(=O)N(C)C[C@@H](OC)[C@H](C)CN(CCc2ccccc2)[C@H](C)CO3)c1 | 11% (inactive)
C/C=C/c1ccc2c(c1)[C@H]1[C@H](CCN1C(=O)c1ccc(F)cc1)[C@H](CO)N2 | 3.75% (inactive)
O=C(Nc1ccccc1F)N1C[C@@H]2[C@H](c3ccccc31)[C@H](CO)N2C(=O)C1CCOCC1 | 10.4% (inactive)
COc1ccc2c3c([nH]c2c1)[C@@H](CO)N(Cc1cc(F)ccc1F)CC31CN(C(=O)C2CCC2)C1 | -20.9% (inactive)
CN(C)C(=O)c1ccc(-c2cccc(-c3nc(C(=O)NC4CCCC4)cc4c3[C@H](CCO)N([S@@](=O)C(C)(C)C)C4)c2)cc1 | -9.78% [at 21 µM] (inactive)
CO[C@@H]1CN(C)C(=O)c2ccc(NC(=O)Nc3cccc(F)c3)cc2OC[C@H](C)NC[C@H]1C | -1.59% (inactive)
CO[C@H]1CN(C)C(=O)c2ccc(NC(=O)c3cccc(Oc4ccccc4)c3)cc2OC[C@@H](C)NC[C@H]1C | -8.04% (inactive)
COc1ccc(-c2ccc3c(c2)[C@H]2[C@H](CCN2Cc2ccncc2)[C@@H](CO)N3)cc1 | 2.93% [at 21 µM] (inactive)
CC(C)NC(=O)Nc1ccc2c(c1)C(=O)N(C)[C@H]1CC[C@H](CC(=O)Nc3ccccc3)O[C@H]1CO2 | 11.6% (inactive)
CN1C(=O)c2cc(NC(=O)c3cccc(F)c3)ccc2OC[C@H]2O[C@H](CC(=O)NCC3CCCCC3)CC[C@H]21 | -15.7% (inactive)
CC(C)(C)[S@@](=O)N1Cc2cc(C(=O)N[C@@H]3CCN(Cc4ccccc4)C3)nc(-c3cccc(-c4ccncc4)c3)c2[C@H]1CCO | 18.4% (inactive)
COc1cccc(-c2ccc3c(c2)[C@@H]2[C@@H](CCN2S(=O)(=O)c2cn(C)cn2)[C@@H](CO)N3)c1 | 2.19% (inactive)
N#Cc1ccc(-c2ccc3c(c2)[C@H]2[C@H](CCN2C(=O)C2CCCC2)[C@H](CO)N3)cc1 | -4.02% (inactive)
O=C(C[C@H]1CC[C@@H]2[C@H](COC[C@H](O)CN2Cc2cc(F)ccc2F)O1)N[C@@H]1CCN(Cc2ccccc2)C1 | 2.15% (inactive)
COc1ccc2c3c([nH]c2c1)[C@H](CO)N(Cc1ccccc1)CC31CCN(CC2CC2)CC1 | -13.9% (inactive)
COc1ccc2c3c([nH]c2c1)[C@@H](CO)N(Cc1ccc(Cl)cc1)CC31CCN(Cc2nccs2)CC1 | -16.6% (inactive)
COc1ccc2c3c([nH]c2c1)[C@@H](CO)N(Cc1nccs1)CC31CCN(Cc2nccs2)CC1 | -9.57% (inactive)
COc1ccc2c3c([nH]c2c1)[C@H](CO)N(Cc1ccc(F)cc1)CC31CCN(Cc2ccccn2)CC1 | 3.33% (inactive)
COc1cccc(CN2CC3(CCN(Cc4ccccn4)CC3)c3c([nH]c4cc(OC)ccc34)[C@@H]2CO)c1 | -5.33% (inactive)
COc1ccc2c3c([nH]c2c1)[C@H](CO)N(Cc1ccncc1)CC31CN(Cc2ccc(-c3ccccn3)cc2)C1 | -10.6% (inactive)
C[C@@H]1CN([C@H](C)CO)C(=O)c2cc(NC(=O)CCC(F)(F)F)ccc2O[C@H]1CN(C)C(=O)NC1CCCCC1 | 8.28% (inactive)
O=C(C1CCCC1)N1CC[C@@H]2[C@H](CO)Nc3ccc(Br)cc3[C@@H]21 | -29.2% [at 21 µM] (inactive)
COc1ccc2c3c([nH]c2c1)[C@H](CO)N(Cc1ccccc1Cl)CC31CN(C(C)=O)C1 | -0.4% (inactive)
CC(C)(C)[S@@](=O)N1Cc2cc(C(=O)NC3CCC3)nc(-c3cccc(Br)c3)c2[C@H]1CCO | -20.4% (inactive)
C[C@@H]1CN([C@@H](C)CO)C(=O)c2cccc(NC(=O)Nc3cccc4ccccc34)c2O[C@H]1CN(C)C(=O)NC1CCCCC1 | -0.959% [at 16 µM] (inactive)
COc1ccc2c3c([nH]c2c1)[C@H](CO)N(Cc1ccccc1F)CC31CN(C(=O)C2CCC2)C1 | 15.1% (inactive)
